# Assay results reported in the supplement of paper PMC7765376.
# Where a name gives a salt, the structure may show the parent alone. Whole data set: some 1,500 compounds, median “Excess HSA synergy score (sum over dose matrix of excess over highest single agent)” near 43, cut for the lowest 2% near -900. The list comes from a sample in which the lowest values are over-represented; it also holds similar structures and randomly drawn compounds.
# Tested on: PEO-1
# Experiment: Excess HSA synergy score (sum over dose matrix of excess over highest single agent) (score (summed % response)); higher = less synergy / more antagonism (negative = synergy)
# Settings: 72 h, read-out: viability/apoptosis luminescence (CellTiter-Glo or Caspase3-Glo / not stated per table)
# [1] = matrix design: 6x6, 5-fold dilutions (primary screen)
# [2] = matrix design: 10x10, 9-step dilutions (confirmatory)
smiles,measurement,setting,value
Cc1ccc(NC(=O)c2cccc(C(C)(C)C#N)c2)cc1Nc1ccc2ncn(C)c(=O)c2c1 + CC[C@H](NC(=O)[C@H](C)NC)C(=O)N1C[C@@H](O)C[C@H]1Cc1c(-c2[nH]c3cc(F)ccc3c2C[C@@H]2C[C@H](O)CN2C(=O)[C@H](CC)NC(=O)[C@H](C)NC)[nH]c2cc(F)ccc12 [Birinapant],Excess HSA synergy score,[1],31.8
COc1ccc(-n2nc(C(N)=O)c3c2C(=O)N(c2ccc(N4CCCCC4=O)cc2)CC3)cc1 [Apixaban] + CC[C@H](NC(=O)[C@H](C)NC)C(=O)N1C[C@@H](O)C[C@H]1Cc1c(-c2[nH]c3cc(F)ccc3c2C[C@@H]2C[C@H](O)CN2C(=O)[C@H](CC)NC(=O)[C@H](C)NC)[nH]c2cc(F)ccc12 [Birinapant],Excess HSA synergy score,[1],-103
CC[C@@H]1C(=O)N(C)c2cnc(Nc3ccc(C(=O)N[C@H]4CC[C@H](N5CCN(CC6CC6)CC5)CC4)cc3OC)nc2N1C(C)C [Volasertib] + CC[C@H](NC(=O)[C@H](C)NC)C(=O)N1C[C@@H](O)C[C@H]1Cc1c(-c2[nH]c3cc(F)ccc3c2C[C@@H]2C[C@H](O)CN2C(=O)[C@H](CC)NC(=O)[C@H](C)NC)[nH]c2cc(F)ccc12 [Birinapant],Excess HSA synergy score,[1],22.4
same,Excess HSA synergy score,[2],-1030
O=C1NC(=O)[C@@H](c2cn3c4c(cccc24)CCC3)[C@@H]1c1c[nH]c2ccccc12 [Tivantinib] + CC[C@H](NC(=O)[C@H](C)NC)C(=O)N1C[C@@H](O)C[C@H]1Cc1c(-c2[nH]c3cc(F)ccc3c2C[C@@H]2C[C@H](O)CN2C(=O)[C@H](CC)NC(=O)[C@H](C)NC)[nH]c2cc(F)ccc12 [Birinapant],Excess HSA synergy score,[1],-96.6
Cc1cnc(-c2cc(N3CCN(C(=O)CCS(C)(=O)=O)CC3)ncc2Cl)c(C)c1 + CC[C@H](NC(=O)[C@H](C)NC)C(=O)N1C[C@@H](O)C[C@H]1Cc1c(-c2[nH]c3cc(F)ccc3c2C[C@@H]2C[C@H](O)CN2C(=O)[C@H](CC)NC(=O)[C@H](C)NC)[nH]c2cc(F)ccc12 [Birinapant],Excess HSA synergy score,[1],211
C[C@@H](Oc1cc(-c2cnn(C3CCNCC3)c2)cnc1N)c1c(Cl)ccc(F)c1Cl [Crizotinib] + CC[C@H](NC(=O)[C@H](C)NC)C(=O)N1C[C@@H](O)C[C@H]1Cc1c(-c2[nH]c3cc(F)ccc3c2C[C@@H]2C[C@H](O)CN2C(=O)[C@H](CC)NC(=O)[C@H](C)NC)[nH]c2cc(F)ccc12 [Birinapant],Excess HSA synergy score,[1],-219
CC[C@@H]1C(=O)N(C)c2cnc(Nc3ccc(C(=O)NC4CCN(C)CC4)cc3OC)nc2N1C1CCCC1 + CC[C@H](NC(=O)[C@H](C)NC)C(=O)N1C[C@@H](O)C[C@H]1Cc1c(-c2[nH]c3cc(F)ccc3c2C[C@@H]2C[C@H](O)CN2C(=O)[C@H](CC)NC(=O)[C@H](C)NC)[nH]c2cc(F)ccc12 [Birinapant],Excess HSA synergy score,[1],-84.2
O=C(O)c1ccccc1C(=O)Nc1ccc(-c2ccccc2)cc1 [Kartogenin] + CC[C@H](NC(=O)[C@H](C)NC)C(=O)N1C[C@@H](O)C[C@H]1Cc1c(-c2[nH]c3cc(F)ccc3c2C[C@@H]2C[C@H](O)CN2C(=O)[C@H](CC)NC(=O)[C@H](C)NC)[nH]c2cc(F)ccc12 [Birinapant],Excess HSA synergy score,[1],460
CCc1cccc(CC)c1NC(=O)N1Cc2[nH]nc(NC(=O)c3ccc(N4CCN(C)CC4)cc3)c2C1 + CC[C@H](NC(=O)[C@H](C)NC)C(=O)N1C[C@@H](O)C[C@H]1Cc1c(-c2[nH]c3cc(F)ccc3c2C[C@@H]2C[C@H](O)CN2C(=O)[C@H](CC)NC(=O)[C@H](C)NC)[nH]c2cc(F)ccc12 [Birinapant],Excess HSA synergy score,[1],-207
CCNC(=O)Nc1ccc2ncc(Nc3ccc(C)cc3)nc2n1 + CC[C@H](NC(=O)[C@H](C)NC)C(=O)N1C[C@@H](O)C[C@H]1Cc1c(-c2[nH]c3cc(F)ccc3c2C[C@@H]2C[C@H](O)CN2C(=O)[C@H](CC)NC(=O)[C@H](C)NC)[nH]c2cc(F)ccc12 [Birinapant],Excess HSA synergy score,[1],77.2
COc1cc(C(=O)NC2CCN(C)CC2)ccc1Nc1ncc2c(n1)N(C1CCCC1)CCC(=O)N2C(C)C + CC[C@H](NC(=O)[C@H](C)NC)C(=O)N1C[C@@H](O)C[C@H]1Cc1c(-c2[nH]c3cc(F)ccc3c2C[C@@H]2C[C@H](O)CN2C(=O)[C@H](CC)NC(=O)[C@H](C)NC)[nH]c2cc(F)ccc12 [Birinapant],Excess HSA synergy score,[1],135
CC1(C)OC2=C(C(=O)c3ccccc3C2=O)[C@H](NCc2ccccc2)[C@@H]1O + CC[C@H](NC(=O)[C@H](C)NC)C(=O)N1C[C@@H](O)C[C@H]1Cc1c(-c2[nH]c3cc(F)ccc3c2C[C@@H]2C[C@H](O)CN2C(=O)[C@H](CC)NC(=O)[C@H](C)NC)[nH]c2cc(F)ccc12 [Birinapant],Excess HSA synergy score,[1],60.3
COC(=O)Nc1ccc(-c2nc(N3CCOCC3)c3cnn(C4CCN(C(=O)OC)CC4)c3n2)cc1 + CC[C@H](NC(=O)[C@H](C)NC)C(=O)N1C[C@@H](O)C[C@H]1Cc1c(-c2[nH]c3cc(F)ccc3c2C[C@@H]2C[C@H](O)CN2C(=O)[C@H](CC)NC(=O)[C@H](C)NC)[nH]c2cc(F)ccc12 [Birinapant],Excess HSA synergy score,[1],-64.3
O=C(CCN1CCN(C(=O)OCc2cc(Cl)cc(Cl)c2)CC1)c1ccc2[nH]c(=O)oc2c1 + CC[C@H](NC(=O)[C@H](C)NC)C(=O)N1C[C@@H](O)C[C@H]1Cc1c(-c2[nH]c3cc(F)ccc3c2C[C@@H]2C[C@H](O)CN2C(=O)[C@H](CC)NC(=O)[C@H](C)NC)[nH]c2cc(F)ccc12 [Birinapant],Excess HSA synergy score,[1],-22.5
CCOC(=O)N1CCN(/[N+]([O-])=N/Oc2ccc([N+](=O)[O-])cc2C#N)CC1 + CC[C@H](NC(=O)[C@H](C)NC)C(=O)N1C[C@@H](O)C[C@H]1Cc1c(-c2[nH]c3cc(F)ccc3c2C[C@@H]2C[C@H](O)CN2C(=O)[C@H](CC)NC(=O)[C@H](C)NC)[nH]c2cc(F)ccc12 [Birinapant],Excess HSA synergy score,[1],10.9
NC[C@H]1O[C@H](O[C@H]2[C@H](O)[C@@H](O[C@H]3O[C@H](CO)[C@@H](O)[C@H](N)[C@H]3O)[C@H](N)C[C@@H]2N)[C@H](O)[C@@H](O)[C@@H]1O [Kanamycin] + CC[C@H](NC(=O)[C@H](C)NC)C(=O)N1C[C@@H](O)C[C@H]1Cc1c(-c2[nH]c3cc(F)ccc3c2C[C@@H]2C[C@H](O)CN2C(=O)[C@H](CC)NC(=O)[C@H](C)NC)[nH]c2cc(F)ccc12 [Birinapant],Excess HSA synergy score,[1],-24.6
O=S(=O)(O)c1ccc2cc(N=Nc3cc(S(=O)(=O)O)c4cccnc4c3O)ccc2c1 + CC[C@H](NC(=O)[C@H](C)NC)C(=O)N1C[C@@H](O)C[C@H]1Cc1c(-c2[nH]c3cc(F)ccc3c2C[C@@H]2C[C@H](O)CN2C(=O)[C@H](CC)NC(=O)[C@H](C)NC)[nH]c2cc(F)ccc12 [Birinapant],Excess HSA synergy score,[1],130
Cc1nc(Nc2n[nH]c3c2CN(C(=O)N[C@H](CN(C)C)c2ccccc2)C3(C)C)c2sccc2n1 + CC[C@H](NC(=O)[C@H](C)NC)C(=O)N1C[C@@H](O)C[C@H]1Cc1c(-c2[nH]c3cc(F)ccc3c2C[C@@H]2C[C@H](O)CN2C(=O)[C@H](CC)NC(=O)[C@H](C)NC)[nH]c2cc(F)ccc12 [Birinapant],Excess HSA synergy score,[1],-399
same,Excess HSA synergy score,[2],-1930
CN1CC2c3ccccc3Oc3ccc(Cl)cc3C2C1 (configuration not stated) [Asenapine maleate] + CC[C@H](NC(=O)[C@H](C)NC)C(=O)N1C[C@@H](O)C[C@H]1Cc1c(-c2[nH]c3cc(F)ccc3c2C[C@@H]2C[C@H](O)CN2C(=O)[C@H](CC)NC(=O)[C@H](C)NC)[nH]c2cc(F)ccc12 [Birinapant],Excess HSA synergy score,[1],164
O=C(O)c1ccc(-c2cc3cccnc3c(-c3ccc4nonc4c3)n2)cc1 + CC[C@H](NC(=O)[C@H](C)NC)C(=O)N1C[C@@H](O)C[C@H]1Cc1c(-c2[nH]c3cc(F)ccc3c2C[C@@H]2C[C@H](O)CN2C(=O)[C@H](CC)NC(=O)[C@H](C)NC)[nH]c2cc(F)ccc12 [Birinapant],Excess HSA synergy score,[1],-117
